{
  "source": "paper PMC9911399",
  "about": "“Two distinct binding modes provide the RNA-binding protein RbFox with extraordinary sequence specificity”",
  "binders": {"B1": {"name": "AAGCUUU (DNA:RNA)", "RNA": "GGGAGACCGGAAUUCAGAUUGUCCAAGCUUUUUAAAUCCCGUCGUAGCCACCA", "DNA 1": "CAATCTGAATTCCGGTCTCCC", "DNA 2": "TGGTGGCTACGACGGGATT"}, "B2": {"name": "GACCGCU (DNA:RNA)", "RNA": "B1 RNA with A25G, G27C, U29G, U30C", "DNA 1": "CAATCTGAATTCCGGTCTCCC", "DNA 2": "TGGTGGCTACGACGGGATT"}, "B3": {"name": "GCCGCGG (DNA:RNA)", "RNA": "GGGAGACCGGAAUUCAGAUUGUCCGCCGCGGUUAAAUCCCGUCGUAGCCACCA", "DNA 1": "CAATCTGAATTCCGGTCTCCC", "DNA 2": "TGGTGGCTACGACGGGATT"}, "B4": {"name": "CCUACUC (DNA:RNA)", "RNA": "B3 RNA with G25C, C27U, G28A, G30U, G31C", "DNA 1": "CAATCTGAATTCCGGTCTCCC", "DNA 2": "TGGTGGCTACGACGGGATT"}, "B5": {"name": "GAUUGUG (DNA:RNA)", "RNA": "B1 RNA with A25G, G27U, C28U, U29G, U31G", "DNA 1": "CAATCTGAATTCCGGTCTCCC", "DNA 2": "TGGTGGCTACGACGGGATT"}, "B6": {"name": "GCGAAUG (DNA:RNA)", "RNA": "B3 RNA with C27G, G28A, C29A, G30U", "DNA 1": "CAATCTGAATTCCGGTCTCCC", "DNA 2": "TGGTGGCTACGACGGGATT"}, "B7": {"name": "GCGAAUU (DNA:RNA)", "RNA": "B1 RNA with A25G, A26C, C28A, U29A", "DNA 1": "CAATCTGAATTCCGGTCTCCC", "DNA 2": "TGGTGGCTACGACGGGATT"}, "B8": {"name": "GCGAUUG (DNA:RNA)", "RNA": "B1 RNA with A25G, A26C, C28A, U31G", "DNA 1": "CAATCTGAATTCCGGTCTCCC", "DNA 2": "TGGTGGCTACGACGGGATT"}, "B9": {"name": "GCGACCG (DNA:RNA)", "RNA": "B3 RNA with C27G, G28A, G30C", "DNA 1": "CAATCTGAATTCCGGTCTCCC", "DNA 2": "TGGTGGCTACGACGGGATT"}, "B10": {"name": "GCGAACC (DNA:RNA)", "RNA": "B3 RNA with C27G, G28A, C29A, G30C, G31C", "DNA 1": "CAATCTGAATTCCGGTCTCCC", "DNA 2": "TGGTGGCTACGACGGGATT"}, "B11": {"name": "GAACGUC (DNA:RNA)", "RNA": "B1 RNA with A25G, G27A, U29G, U31C", "DNA 1": "CAATCTGAATTCCGGTCTCCC", "DNA 2": "TGGTGGCTACGACGGGATT"}, "B12": {"name": "GAAUGUG (DNA:RNA)", "RNA": "B1 RNA with A25G, G27A, C28U, U29G, U31G", "DNA 1": "CAATCTGAATTCCGGTCTCCC", "DNA 2": "TGGTGGCTACGACGGGATT"}, "B13": {"name": "CGAUGUG (DNA:RNA)", "RNA": "B1 RNA with A25C, A26G, G27A, C28U, U29G, U31G", "DNA 1": "CAATCTGAATTCCGGTCTCCC", "DNA 2": "TGGTGGCTACGACGGGATT"}, "B14": {"name": "GCGAACG (DNA:RNA)", "RNA": "B3 RNA with C27G, G28A, C29A, G30C", "DNA 1": "CAATCTGAATTCCGGTCTCCC", "DNA 2": "TGGTGGCTACGACGGGATT"}, "B15": {"name": "GCGCGAA (DNA:RNA)", "RNA": "B1 RNA with A25G, A26C, U29G, U30A, U31A", "DNA 1": "CAATCTGAATTCCGGTCTCCC", "DNA 2": "TGGTGGCTACGACGGGATT"}, "B16": {"name": "GCGAAUC (DNA:RNA)", "RNA": "B1 RNA with A25G, A26C, C28A, U29A, U31C", "DNA 1": "CAATCTGAATTCCGGTCTCCC", "DNA 2": "TGGTGGCTACGACGGGATT"}},
  "note": "Positions count from the first letter of the chain named. In all, about 16,000 sequences were measured (“ka relative to ugcaugu”: median about 0.096, highest 2% from about 0.35 on). This is one part of a sample in which the highest values are shown more often than they occur.",
  "data": [
    {"target": "T1, RBFOX1 RRM RbFoxmut (Fox-RRM*) (Homo sapiens, UniProt Q9NWB1 109-208, R118D;E147R;N151S;E152T)", "T1 sequence": "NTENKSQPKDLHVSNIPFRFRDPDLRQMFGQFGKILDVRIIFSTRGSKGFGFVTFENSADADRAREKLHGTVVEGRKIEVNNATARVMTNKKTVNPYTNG", "assay": "EMSA; HiTS-Eq, 1 nM pool, 10 min; buffer printed only for the single-RNA assays: 10 mM Tris pH 7.5, 150 mM NaCl, 3.4 mM EDTA, 0.001% NP-40, 30 C", "settings": "tags: His6 N-terminal (pET28a); label: 5' 32P", "method_in_brief": "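Purified RbFox RRM, wild type or mutant, was incubated for 10 min in 50 µL with 1 nM of a 5′-radiolabelled RNA pool carrying 7 randomized nucleotides, whose flanks were annealed to DNA oligonucleotides, over a series of increasing protein concentrations. Unbound RNA was resolved on 8% native PAGE, cut out, reverse-transcribed, barcoded by PCR and sequenced on an Illumina HiSeq 2500. Relative association constants were derived from changes in read counts for each RNA species versus the control reaction and normalised to the cognate motif.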", "values": [
      {"binder": "B1", "binding signal": "0.0764 KA relative to UGCAUGU"},
      {"binder": "B2", "binding signal": "0.0966 KA relative to UGCAUGU"},
      {"binder": "B3", "binding signal": "0.0996 KA relative to UGCAUGU"},
      {"binder": "B4", "binding signal": "0.0423 KA relative to UGCAUGU"},
      {"binder": "B5", "binding signal": "0.249 KA relative to UGCAUGU"},
      {"binder": "B6", "binding signal": "1.44 KA relative to UGCAUGU"},
      {"binder": "B7", "binding signal": "0.113 KA relative to UGCAUGU"},
      {"binder": "B8", "binding signal": "0.206 KA relative to UGCAUGU"},
      {"binder": "B9", "binding signal": "0.111 KA relative to UGCAUGU"},
      {"binder": "B10", "binding signal": "0.0798 KA relative to UGCAUGU"},
      {"binder": "B11", "binding signal": "0.102 KA relative to UGCAUGU"},
      {"binder": "B12", "binding signal": "1.27 KA relative to UGCAUGU"},
      {"binder": "B13", "binding signal": "0.151 KA relative to UGCAUGU"},
      {"binder": "B14", "binding signal": "0.354 KA relative to UGCAUGU"},
      {"binder": "B15", "binding signal": "0.104 KA relative to UGCAUGU"},
      {"binder": "B16", "binding signal": "0.385 KA relative to UGCAUGU"}
    ]}
  ]
}
